Drawing on ChEMBL document CHEMBL3433997, “St. Jude Leishmania screening dataset” (2016), this text covers inhibition for 35 compounds.

Each structure is given as a SMILES string.

Holding throughout (type): functional
The target in assay [1] is Solute carrier family 2, facilitated glucose transporter member 1 (Homo sapiens) (UniProt P11166). The assay can be described thus: ST_JUDE_LEISH: Cytotoxicity at 2uM final concentration against transgenic Leishmania Mexicana promastigotes LmGLUT1 that are glucose transport deficient and complemented with the human glucose transporter GLUT1. Activity is measured by DNA content using SYBR green in vitro.
Sequence of Solute carrier family 2, facilitated glucose transporter member 1 (Homo sapiens) (P11166 whole entry): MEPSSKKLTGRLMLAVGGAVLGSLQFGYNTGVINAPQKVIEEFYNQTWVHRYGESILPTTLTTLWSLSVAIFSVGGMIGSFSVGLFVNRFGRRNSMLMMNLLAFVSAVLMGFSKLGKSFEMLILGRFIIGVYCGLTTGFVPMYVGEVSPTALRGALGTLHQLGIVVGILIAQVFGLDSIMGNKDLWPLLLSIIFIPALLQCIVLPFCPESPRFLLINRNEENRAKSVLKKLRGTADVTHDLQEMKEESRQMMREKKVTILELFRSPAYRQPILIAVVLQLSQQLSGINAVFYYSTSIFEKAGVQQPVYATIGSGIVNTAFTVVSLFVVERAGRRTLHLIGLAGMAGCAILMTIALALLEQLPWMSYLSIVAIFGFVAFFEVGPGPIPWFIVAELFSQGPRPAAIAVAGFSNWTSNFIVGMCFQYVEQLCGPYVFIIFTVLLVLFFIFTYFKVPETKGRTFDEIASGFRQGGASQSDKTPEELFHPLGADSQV

For assay [2], the target named is Hexose transporter 1 (Plasmodium falciparum) (UniProt O97467). The assay is described as follows: ST_JUDE_LEISH: Cytotoxicity at 2uM final concentration against transgenic Leishmania Mexicana promastigotes LmPfHT that are glucose transport deficient and complemented with the Plasmodium falciparum hexose transporter. Activity is measured by DNA content using SYBR green in vitro.

Assay [3] addresses Glucose transporter (Leishmania mexicana) (UniProt O61059). The assay is described as follows: ST_JUDE_LEISH: Cytotoxicity at 2uM final concentration against transgenic Leishmania Mexicana promastigotes LmGT2 that are glucose transport deficient and complemented with the L. Mexicana glucose transporter 2. Activity is measured by DNA content using SYBR green in vitro.

For the compound `NCC(NC(=O)c1ccc(-c2c[nH]c3ncccc23)s1)c1ccccc1` (stereo not given), the inhibition in assay [1] is 51.9%; in assay [2], 56.6%; in assay [3], 25.9%.

As to `O=C(NCc1ccc2c(c1)OCO2)c1nn(CCN2CCC(N3CCCC3)CC2)cc1-c1ccc(Cl)c(Cl)c1`, the inhibition is 2.53% in assay [1], 0.54% in assay [2] and 0.75% in assay [3].

In the case of `O=C(C=Cc1ccc(Cl)c(Cl)c1)NCCCCCN1CCC(CCNS(=O)(=O)c2ccc(F)cc2)CC1`, the inhibition worked out at 1.24% in assay [1], 0.05% in assay [2] and 4.55% in assay [3].

Take `CC(C)Cn1c(Sc2ccc(C#N)c([N+](=O)[O-])c2)nnc1-c1cccc(Cl)c1`: the figures for the inhibition in assay [1], in assay [2] and in assay [3] were 12.7%, 12.4% and 9.62%, respectively.

With `COc1ccc2nccc([C@@H](O)CN3CCC(NC(=O)/C=C/c4ccc(Cl)c(C(F)(F)F)c4)CC3)c2c1`, the inhibition in assay [1] was 5%; in assay [2], 4.74%; in assay [3] it was -1.23%.

For `Cc1cccc(-c2ccc3c(c2)CC(NCc2cccc(-n4ccnc4)c2)C3)c1` (stereo not given), the inhibition in assay [1] amounted to 31.8%; in assay [2] it was 41.4%; in assay [3], 26.6%.

In the case of `CCCCNc1cc(C)nc(NCc2ccccc2)n1`, the inhibition in assay [1] was determined as 22.1%; in assay [2], 16.4%; in assay [3], 5.11%.

As for `Cc1cc(OCCCN2CCCCC2C)ccc1NC(=O)COc1ccc(Cl)cc1C(=O)c1cc(Cl)cc(C#N)c1` (stereo not given), the figures for the inhibition in assay [1], in assay [2] and in assay [3] were 74.2%, 78.3% and 58%, respectively.

On to `Cc1cc(N[C@@H](Cc2ccccc2)C(=O)Nc2ccccc2)nc(NCCc2ccccc2)n1`, for which the inhibition in assay [1] was found to be 3.8%; in assay [2], 5.68%; in assay [3], 0.11%.

On to `O=C(Nc1ccc(Cl)c(C(F)(F)F)c1)N[C@H]1CCN(CCCCCNC(=O)C2CC2c2ccc(Cl)c(Cl)c2)C1` (stereo not given in full), for which the inhibition in assay [1] is -1.57%; in assay [2], 1.02%; in assay [3], -0.67%.

In the case of `COc1ccc(NC(=O)Nc2ccc(-c3ccc(-c4nc5ccccc5[nH]4)cc3)cc2)cc1`, the inhibition is 3.84% in assay [1], 5.18% in assay [2] and 2.97% in assay [3].

In the case of `CCOc1ccccc1CCNCC1CCN(CC2CCCCC2)CC1`, the inhibition in assay [1] was 1.97%; in assay [2], -2.9%; in assay [3] it was 2.88%.

As to `CC(=O)Nc1nc(C(=O)Nc2ccc(-c3ccc(-c4nc5cc(F)ccc5[nH]4)cc3)cc2)cs1`, the inhibition is 2.38% in assay [1], -2.61% in assay [2] and -1.02% in assay [3].

`COc1ccc(-c2ccc(NC(=O)c3cccs3)cc2)cc1CN1CCCN(C)CC1`: the inhibition is 3.24% in assay [1], 3.15% in assay [2] and -1.12% in assay [3].

`O=C(Nc1cc(F)cc(F)c1)N1CCOC(CCN2CCC3(CCc4ccccc43)CC2)(c2ccc(Cl)c(Cl)c2)C1` (stereo not given): the inhibition turned out to be 3.28% in assay [1], 3.01% in assay [2] and 1.78% in assay [3].

Regarding `N#CC1(CCCNCCc2ccc(O)cc2)CCCc2c(O)cccc21` (stereo not given), the inhibition in assay [1] was determined as 14.1%; in assay [2], 12%; in assay [3], 11.7%.

`O=C(Nc1cccc(CN2CCN(Cc3cccc(O)c3)CC2)c1)c1ccc(Cl)c(Cl)c1`: the figures for the inhibition in assay [1], in assay [2] and in assay [3] were -1.71%, -0.84% and -1.62%, respectively.

Turning to `O=C(Cc1ccc(Nc2nccc(Nc3cccc4[nH]ncc34)n2)cc1)Nc1ccc(C(F)(F)F)cc1`, the inhibition came to 5.9% in assay [1], 6.7% in assay [2] and 4.78% in assay [3].

With `C=CCOC(=O)N1CCC(CNCc2cccc(-c3ccc(-c4nc5ccccc5[nH]4)s3)c2)C1` (stereo not given), the inhibition in assay [1] was determined as 1.51%; in assay [2] it was 1.79%; in assay [3], 1.26%.

Turning to `COc1ccc(Cl)cc1N1CCN(CCCNC(=O)c2ccc(-c3nc4cc(Cl)c(F)cc4[nH]3)c(F)c2)CC1`, the figures for the inhibition in assay [1], in assay [2] and in assay [3] were 6.94%, 2.24% and 4.99%, respectively.

With `COc1cc(C(=O)NCCCN2CCN(c3cccc(Cl)c3)CC2)ccc1-c1cc2cc(Cl)c(Cl)cc2[nH]1`, the inhibition came to 4.57% in assay [1], 4.17% in assay [2] and 3.53% in assay [3].

`CC1CCC(NCc2c(O)ccc3ccccc23)CC1` (stereo not given): the inhibition in assay [1] turned out to be 2.01%; in assay [2] it was 1.89%; in assay [3] it was 2.46%.

As for `CC(C)(C)c1ccc2oc(=O)n(C3CCN(C(=O)c4ccc([N+](=O)[O-])o4)CC3)c2c1`, the inhibition in assay [1] came to 5.8%; in assay [2], 10.9%; in assay [3], 0.29%.

In the case of `CN(C)CCCOc1ccc(-c2nc(-c3ccc4c(c3)CCC4=NO)c(-c3ccncc3)[nH]2)cc1`, the results for the inhibition in assay [1], in assay [2] and in assay [3] were 2.55%, 2.33% and 1.24%, respectively.

As to `O=C(/C=C/c1ccc(Cl)c(Cl)c1)NCCCCCN1CCC(NC(=O)NC2CCCCCC2)CC1`, the inhibition was -0.58% in assay [1], 1.53% in assay [2] and 0% in assay [3].

On to `CCCOc1cccc(C(=O)N[C@@H](Cc2ccccc2)[C@H](O)CNCc2ccccc2OC)c1`, for which the inhibition in assay [1] stood at 3.73%; in assay [2] it was 2.98%; in assay [3] it was 4.75%.

For the compound `COc1cccc(NC(=O)c2cc([N+](=O)[O-])ccc2NC(=O)CN2CCc3ccccc3C2)c1`, the inhibition in assay [1] is 4.59%; in assay [2], 0.9%; in assay [3], 4.74%.

As for `CNCCNCc1ccc(-c2ccc(-c3nc4cc(F)ccc4[nH]3)cc2)cc1`, the inhibition is 0.55% in assay [1], 0.64% in assay [2] and 0.13% in assay [3].

For the compound `Cc1cc(OCCCN2CCC(NS(=O)(=O)c3cc(Br)c(Cl)s3)CC2)c2ccccc2n1`, the values for the inhibition in assay [1], in assay [2] and in assay [3] were -1.11%, -0.46% and -0.25%, respectively.

As for `COc1cccc(NC(=O)Nc2ccc(-c3oc(C(=O)NCC(c4ccccc4)N(C)C)cc3-c3ccncc3)cc2)c1` (stereo not given), the inhibition in assay [1] was determined as 5.08%; in assay [2], 3.73%; in assay [3] it was 3.18%.

Take `c1ccc2c(Nc3ccc(OCCOCCOc4ccc(Nc5c6ccccc6nc6ccccc56)cc4)cc3)c3ccccc3nc2c1`: the results for the inhibition in assay [1], in assay [2] and in assay [3] were -2.9%, -1.87% and 4.94%, respectively.

As to `CC(C)CC1c2[nH]c3ccccc3c(=O)c2CN1C(=O)OC(C)(C)C` (stereo not given), the inhibition was 2.72% in assay [1], 2.68% in assay [2] and 1.8% in assay [3].

Consider `O=C(Nc1ccc(Cl)cc1Cl)NC1CCN(CCCCCNC(=O)C2CC2c2ccc(Cl)c(Cl)c2)CC1` (stereo not given), for which the values for the inhibition in assay [1], in assay [2] and in assay [3] were 10.1%, 11.3% and 9.23%, respectively.

In the case of `CN1CCCN(Cc2cccc(-c3ccc(NS(=O)(=O)c4cccc5cccnc45)cc3)c2)CC1`, the inhibition was 1.84% in assay [1], 1.21% in assay [2] and -3.11% in assay [3].

As to `COc1ccc(Nc2nc(C)cc(NC3CCCC3)n2)cc1`, the figures for the inhibition in assay [1], in assay [2] and in assay [3] were 29.2%, 26.2% and 17.7%, respectively.
